# Jurkat NFkB inh: inhibitors of the PMA/ionomycin-induced NF-kB reporter in Jurkat cells; PMA/ionomycin-induced NF-kB luciferase reporter, luminescence; inhibition, % at 4 µM; actives 0.53% (n = 330,000); in the data active = inhibition above about 50%
# 697 NFkB inh: lowers PMA/ionomycin-induced NF-kB signal in 697 B cells; inhibition, % at 4 µM; actives 0.33% (n = 330,000); 697 B-cell NF-kB luciferase reporter, 16 h; in the data active = inhibition above about 35%
# Gli-Sufu antag: antagonists of Gli-Sufu signaling; AID 588413; actives 0.74% (n = 340,000); inhibition, % at 5 µM; Sufu-KO-LIGHT fibroblasts, Gli luciferase reporter luminescence;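 active = inhibition above about 55%, limit read from the data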;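 also: 0% = DMSO-treated cells and 100% = wells with medium but no cells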
# Shn3 inh set2: Schnurri-3 reporter inhibition in Clone20 osteoblasts; Clone20 osteoblast Shn3 3'UTR firefly luciferase, 24 h; inhibition, % at 12.5 µM; actives 0.52% (n = 360,000);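 active = mean inhibition of at least 75% with every replicate also reaching 75%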;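 also: 0% = median of neutral control wells and 100% = pilot-screen positive control compound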
# Mdm2 MdmX PPI: human Mdm2/MdmX binding inhibition | O15151+Q00987 | SaOS-2 split-luciferase Mdm2/MdmX complementation, luminescence | inhibition, % at 8 µM | actives 3% (n = 330,000) | AID 485346;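 active = inhibition of at least 50% at 8 µM in the primary screen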
# Target sequence (O15151 whole entry, looked up): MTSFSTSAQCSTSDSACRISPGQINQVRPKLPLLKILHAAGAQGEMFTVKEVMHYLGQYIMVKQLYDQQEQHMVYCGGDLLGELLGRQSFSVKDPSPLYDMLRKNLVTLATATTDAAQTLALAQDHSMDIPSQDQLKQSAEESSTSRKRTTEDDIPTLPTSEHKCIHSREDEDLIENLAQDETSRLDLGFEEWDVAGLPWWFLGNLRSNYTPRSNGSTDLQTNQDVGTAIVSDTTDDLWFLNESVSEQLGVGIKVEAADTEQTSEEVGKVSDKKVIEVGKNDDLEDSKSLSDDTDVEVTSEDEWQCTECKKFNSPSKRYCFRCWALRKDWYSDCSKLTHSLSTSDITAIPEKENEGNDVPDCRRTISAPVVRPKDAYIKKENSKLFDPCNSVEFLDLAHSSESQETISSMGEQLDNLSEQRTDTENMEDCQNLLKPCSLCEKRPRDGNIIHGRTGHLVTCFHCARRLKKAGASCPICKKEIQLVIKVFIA
# Target sequence (Q00987 whole entry, looked up): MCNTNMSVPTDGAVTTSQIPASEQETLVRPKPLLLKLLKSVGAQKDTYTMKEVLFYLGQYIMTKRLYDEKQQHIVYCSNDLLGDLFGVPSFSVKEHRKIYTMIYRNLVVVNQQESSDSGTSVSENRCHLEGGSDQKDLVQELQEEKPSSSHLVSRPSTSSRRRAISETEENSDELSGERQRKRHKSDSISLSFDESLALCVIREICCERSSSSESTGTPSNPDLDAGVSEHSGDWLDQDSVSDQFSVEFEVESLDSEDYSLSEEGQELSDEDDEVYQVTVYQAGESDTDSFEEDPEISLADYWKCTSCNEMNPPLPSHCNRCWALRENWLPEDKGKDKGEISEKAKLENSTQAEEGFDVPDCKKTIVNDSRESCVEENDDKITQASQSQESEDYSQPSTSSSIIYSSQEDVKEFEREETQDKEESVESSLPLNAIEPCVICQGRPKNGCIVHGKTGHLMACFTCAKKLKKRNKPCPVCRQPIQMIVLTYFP
# Active calls of the source: *; · = no result given. Hits are enriched below; roughly 3.8% of the tested compounds scored in any of these assays.
SMILES,Jurkat NFkB inh,697 NFkB inh,Gli-Sufu antag,Shn3 inh set2,Mdm2 MdmX PPI
CCCCNc1c(-c2ccc(OC)c(SC(C)CC)c2)nc2cc(C)ccn12 (centres undefined),-0.1,-31.6,33.0,24.2,19.4
Cn1c(CNC(=O)c2ccco2)nnc1SCC(=O)c1ccc(Br)cc1,5.8,11.7,28.3,-98.7,-11.0
CCN(CC)c1nc(Nc2ccccc2)nc(Oc2ccc(=O)[nH]n2)n1,-3.2,27.5,1.9,27.4,10.3
CCN(CC)S(=O)(=O)c1ccc(/C=C/C(=O)OCC(=O)NCc2ccco2)cc1,-4.0,-18.0,3.4,5.1,-18.8
O=C(Nc1ccc(Br)cc1)c1cccc(N2C(=O)C3CCCCC3C2=O)c1 (centres undefined),12.3,-1.9,-0.1,8.0,7.1
CCN(CC)C1CCN(C(=O)c2cc(COc3ccc(-n4cncn4)cc3)on2)C1 (centres undefined),-10.5,-3.9,3.3,17.9,6.7
COc1ccc2c(CC(=O)OCC(=O)N(C)c3c(N)n(Cc4ccccc4)c(=O)[nH]c3=O)coc2c1,·,·,-5.2,93.9*,·
c1csc(CNc2ncnc3sccc23)c1,44.1,12.7,46.9,89.2*,-6.8
Cc1ccc(S(=O)(=O)N2[C@H](c3cccc(Cl)c3)CC(=O)[C@@H]3CN(S(=O)(=O)c4ccccc4C)[C@H](c4ccc(Cl)cc4)C[C@@H]32)cc1,·,·,·,89.3*,·
O=C(CSc1nncn1-c1cccnc1)Nc1cccc(C(F)(F)F)c1,7.8,17.3,20.1,0.4,23.0
CC(C)Cn1c(N)c(C(=O)COC(=O)CC23CC4CC(CC(C4)C2)C3)c(=O)n(C)c1=O,47.0,-14.9,0.1,86.8*,26.7
CCCOc1ccc(/C=N/NC(=S)Nc2ccccc2[N+](=O)[O-])c(O)c1,·,·,81.9*,·,·
S=C(Sc1ccc(Cl)cc1)Sc1ccc(Cl)cc1,27.1,2.3,·,·,23.5
O=C(CCl)Nc1c(C(=O)Nc2ccc3c(c2)OCCO3)oc2ccccc12,-89.3,-155.7,-67.8,94.7*,45.3
COc1ccc(S(=O)(=O)Nc2c(C)cc(C)cc2C)c2cccnc12,7.4,5.6,·,-6.1,23.0
O=C(c1ccc2[nH]ccc2c1)N1CCCC(Nc2ccccc2)C1 (centres undefined),2.5,4.9,-2.7,-5.6,-9.6
CC(OC(=O)c1ccc(S(C)(=O)=O)c([N+](=O)[O-])c1)C(=O)NC1C2CC3CC(C2)CC1C3 (centres undefined),·,·,·,98.1*,·
COc1cccc(-c2nc(NC3CCCC3)c3ccccc3n2)c1O,-7.6,-11.3,9.1,86.3*,34.9
O=C(C(Br)=Cc1ccccc1)c1ccccc1,·,·,9.0,96.6*,·
CCOC(=O)c1nc(S(C)(=O)=O)ncc1Cl,21.2,-61.6,1.1,96.1*,32.9
O=C(OCc1ccccc1)N(CCCCN(CCCNCc1ccccc1)C(=O)OCc1ccccc1)CCCNCc1ccccc1,·,·,8.5,99.1*,·
CC1(c2nnc(-c3cccc(Cl)c3)o2)CC(c2ccc(Cl)cc2)=NO1 (centres undefined),-1.9,10.0,21.1,-6.0,3.7
Cc1ccccc1NC(=O)CSc1nc2c(c(-c3ccco3)c1C#N)CCCC2,-10.5,9.1,7.5,11.4,5.4
COc1cccc(Nc2nc(NCC3CCCO3)c3ccccc3n2)c1 (centres undefined),28.6,-88.2,47.0,87.7*,43.2
C[n+]1c2n(c3ccccc31)N=C(c1ccc(Br)cc1)CS2,1.0,-19.1,67.8*,17.2,43.3
SMILES,Jurkat NFkB inh,697 NFkB inh,Gli-Sufu antag,Shn3 inh set2,Mdm2 MdmX PPI
COC(=O)C1C=CC(OC2OC(COC(C)=O)C(OC(C)=O)C(OC(C)=O)C2OC(C)=O)n2c(=O)n(-c3ccccc3)c(=O)n21 (centres undefined),·,·,22.2,97.1*,·
CC1CCCN(CCCNC(=O)c2ccc3c(c2)N(Cc2ccc(F)cc2)C(=O)c2ccccc2S3=O)C1 (centres undefined),-11.1,-52.0,65.7*,25.7,29.7
CN(C)S(=O)(=O)c1cccc(N=c2scc(-c3ccc4c(c3)NC(=O)CO4)n2CC2CCCO2)c1 (centres undefined),-7.7,-30.0,4.1,86.3*,35.6
Cc1ccc([C@@H]2CC(=O)[C@@H]3CN(S(=O)(=O)c4ccccc4C)[C@H](c4ccc(Cl)cc4)C[C@@H]3N2S(=O)(=O)c2ccc(C)cc2)cc1,·,·,·,90.6*,·
Nc1nnc(CCS(=O)(=O)c2cc(Cl)ccc2Cl)s1,-0.3,19.9,5.7,4.4,5.2
CC(C)CC(N)c1csc(NC(=O)c2cc(C(C)(C)C)nn2Cc2ccccc2)n1 (centres undefined),·,·,·,96.9*,·
CC(C)(C)c1ccc(-c2cn(-c3ccc(Br)cc3)c3[n+]2CCCS3)cc1,·,·,92.6*,80.0,·
Cc1ccc(NC(=O)c2ccc3nsnc3c2)c(C)c1,-69.3,-93.9,-47.5,-18.7,-32.6
N#Cc1ccc(C(=O)N2CCCC(c3cc(C(=O)NCc4cccnc4)no3)C2)cc1 (centres undefined),·,·,·,17.1,·
CN=C1c2cc3cc(OC)ccc3n2CCN1Cc1ccccc1,·,·,1.7,89.7*,·
CCOc1cc(C(=O)Nc2ccc3c4c(cccc24)C(=O)N3CC)cc(OCC)c1OCC,-8.9,3.7,23.8,11.2,25.3
COc1ccc(Cl)c(Cn2c(NCc3ccco3)nc3c2c(=O)n(C)c(=O)n3C)c1,11.1,-8.4,70.2*,67.6,20.2
COc1ccccc1NS(=O)(=O)c1cc(NC(=O)c2ccc(Cl)nc2)ccc1Cl,23.9,-71.3,20.7,87.2*,13.0
Clc1cccc(-c2nc3c4ccccc4ccn3c2Cc2ccsc2)c1,·,·,·,-11.4,·
Cc1ccccc1CN1CC2=C(CCN(Cc3ccccc3)C2=O)N2CCN=C12,·,·,·,81.1*,·
Cc1ccc(C)c(N2CCN(S(=O)(=O)c3ccc4[nH]c(=O)ccc4c3)CC2)c1,1.7,7.9,-0.1,93.6*,22.7
Cc1ccc(S(=O)(=O)N(C)C)cc1NC(=S)NC(=O)C12CC3CC(CC(C3)C1)C2,26.5,-62.4,66.4*,75.3,19.0
COc1cc(C(=O)NC(=S)NNC(=O)c2cnccn2)cc(OC)c1OC,1.1,28.3,4.1,89.4*,48.7
Cc1cc(=O)oc2cc(OCC(=O)N3CCc4ccccc4C3)ccc12,22.8,20.7,5.4,-0.2,0.5
N#CC(C#N)=C1C=CC=CN1/C(=C\c1ccco1)C(=O)c1ccccc1,·,·,38.4,95.8*,·
COc1ccc(-n2ncc3c2CC(C)(C)CC3NC(=O)Cc2nonc2C)cc1 (centres undefined),7.7,5.6,-1.7,19.1,2.9
CCOc1ccc(-c2cc(CCCC(=O)NCCC(C)C)no2)cc1,-24.8,26.6,-5.0,-5.1,-4.6
O=c1[nH]c(C2CCN(S(=O)(=O)c3ccccc3)CC2)nc2c1nnn2Cc1c(F)cccc1Cl,13.0,-14.9,47.0,13.1,24.4
COc1ccc(C2/C=C\CN(C(=O)c3ccc(C)cc3)[C@H](Cc3ccccc3)C(=O)N2Cc2ccc(F)cc2)cc1 (some centres undefined),33.3,18.4,-6.1,87.3*,34.8
Cn1c(=O)c([N+](=O)[O-])c(Cl)c2ccccc21,·,·,-1.6,97.0*,·
COc1ccc(-n2c(-c3ccc(Br)cc3)nc(=S)c3c2CCCC3)cc1,8.9,-17.0,7.5,15.9,-8.7
C=C1C(=O)[C@]23C[C@H]1CC[C@H]2[C@]1(C)[C@@H](OC(C)=O)CC[C@@](C)(C(=O)OC)[C@H]1C[C@@H]3OC(C)=O,·,·,·,95.5*,·
O=S(=O)(Nc1cccc2ccccc12)c1ccccc1,-14.9,-2.3,36.3,4.1,-10.0

# Bioassay records from PubChem.
